Sampled rows, rich in hits. Any-hit rate of the full collection: about 1.5%.
Cardiac RTF inh: cardiac RTF calcium desensitization | 0.12% of 340,000 active | P19429+P45379 | inhibition, % at 7.15 µM | AID 493244 | IANBD-labeled cardiac RTF, Ca2+ fluorescence;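 active means inhibition above the mean inhibition of all tested compounds plus 3 SD, cut at about 17% in these data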;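 further: assay run at fixed EC70 calcium of 1.6 mM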
IDE act: boosts human insulin-degrading enzyme activity in HEK cells | P14735 | FAbeta-B cleavage, fluorescence polarization; 0% vehicle, 100% cell-free pure enzyme wells | activation, % at 5.96 µM | 0.073% of 340,000 active | AID 493087;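 active means activation above the mean of all tested compounds plus 3 SD, set per screening campaign, cut at about 17% in these data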
RTF Ca sens act: increases calcium sensitivity of human cardiac regulated thin filaments | P19429+P45379 | IANBD-labeled TnC RTF fluorescence at EC20 calcium; 0% EC20 calcium, 100% full calcium | activation, % at 7.2 µM | 0.24% of 340,000 active | AID 493008;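 active means activation above the mean over all tested compounds plus 3 SD, cut at about 30% in these data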;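 further: rise in fluorescence read as greater calcium sensitivity of cardiac thin filaments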
CRFBP-R2 agonist: agonists of human CRF-binding protein/CRF-R2 receptor complex. HEK293 CRF-R2/CRF-BP, calcium dye fluorescence (FLIPR); percent of saturating CRF peptide response. activation, % at 13.2 µM. 0.46% of 350,000 active;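 active means activation of at least 50%, plus an integration ratio under a set limit after plate pattern correction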;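 further: plate controls were neutral control wells without compound for no effect and CRF at EC100 for full effect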
CRFBP-R2 block: blocks CRF-induced signaling of the CRF-BP/CRF-R2 complex. HEK293 CRF-R2/CRF-BP, CRF-induced calcium fluorescence. inhibition, % at 11.8 µM. 0.59% of 350,000 active. AID 588475;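 active means inhibition of the ligand-induced calcium signal above about 50% at the single tested concentration, limit read from the data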
IDE inh: inhibits human insulin-degrading enzyme in HEK cells | AID 434962 | P14735 | FAbetaB cleavage, fluorescence polarization | inhibition, % at 5.59 µM | 0.41% of 320,000 active;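 active means percent inhibition above the average of all tested compounds plus 3 SD, set per screening campaign, cut at about 16% in these data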;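 further: IDE supplied by intact live HEK cells; FP after avidin binding of uncleaved biotin substrate so inhibition keeps polarization high; 0% = DMSO wells and 100% = 60 µM reference IDE inhibitor Ii1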
IDE cell inh cf: cellular human IDE inhibition, confirmation; shares compounds with IDE inh; 51% of 1,200 active; HEK cells, FAbetaB cleavage, fluorescence polarization; inhibition, % at 5.59 µM;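 active means mean inhibition across triplicate wells above the cutoff set by the earlier primary insulin-degrading enzyme screen, cut at about 16% in these data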;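 further: 0% = DMSO wells and 100% = 60 µM reference IDE inhibitor Ii1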
HEK293 tox: kills HEK cells in IDE inhibitor counter-screen. shares compounds with IDE inh. HEK293 cytotoxicity, ATP luminescence. inhibition, % at 5.59 µM. 28% of 1,200 active. AID 449730; in the data active means inhibition above about 22%;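 further: 0% = vehicle wells and 100% = reference cytotoxic drug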
An asterisk follows results filed as active; i = inactive; / = not tested or not shown.

SMILES | Cardiac RTF inh | IDE act | RTF Ca sens act | CRFBP-R2 agonist | CRFBP-R2 block | IDE inh | IDE cell inh cf | HEK293 tox
OC(CN1CCN(c2ccc(C(F)(F)F)cn2)CC1)c1ccccc1 (stereo unspecified) | 2 | -11 | 7 | 0 | -10 | 20* | 11 | 20
O=C(NCCN1CCOCC1)c1ccc(-c2ccccc2)cc1 | -7 | -15 | -1 | -1 | -7 | 19* | 4 | 7
CCCCCCN1C=CC(=C/C=C(\C#N)C(=O)OCC)C=C1 | -262 | -114 | 141* | 247* | -261 | 165* | 121* | 21
O=C(O)c1ccccc1-c1c2cc(I)c(=O)c(I)c-2oc2c(I)c(O)c(I)cc12 | i | -174 | 501* | 243* | -255 | 147* | 91* | 27*
Cc1nn(C)c(C)c1N1C(=O)c2cccc3c(Br)ccc(c23)C1=O | -5 | -6 | 8 | -3 | 22 | 7 | / | /
N#Cc1cccc(-c2cn(S(=O)(=O)c3ccc(Cl)cc3)nc2N)c1 | 3 | 3 | -4 | 3 | -2 | 4 | / | /
O=C(Nc1ccc(Cl)cc1)N1CCN(c2ccc3nnc(-c4ccc(F)cc4)n3n2)CC1 | 0 | -29 | 2 | 2 | -4 | 22* | 13 | 11
COc1ccc(/C=N/NS(=O)(=O)c2ccc(C)cc2)cc1OC(=O)c1ccccc1 | -11 | 3 | 12 | 1 | -13 | 2 | / | /
CC(C)(CNC(=O)Cc1ccc(Cl)cc1Cl)N1CCCCC1 | -32 | 5 | -2 | 0 | -4 | -3 | / | /
Cc1ccc(S(=O)(=O)N2CCN(C(=O)c3ccc(COc4ccccc4)o3)CC2)cc1 | -2 | 4 | -3 | 0 | 3 | 7 | / | /
CCOC(=O)CN1CC(C)(C)N(CC(=O)OCC)CC1(C)C | -4 | 4 | -3 | 3 | 18 | / | / | /
N#CC1=C(S)N=C(N)C(c2nc(-c3ccccc3)cs2)C12CCCC2 (stereo unspecified) | -4 | -10 | 3 | 0 | -6 | 20* | 9 | 6
CCCN1C=CC(=CC=C(C#N)C#N)C=C1 | -48 | -32 | 42* | 94* | -61 | 39* | 47* | 6
Cc1cccc(C(=O)Nc2cccc(-c3ccc4nncn4n3)c2)c1 | -12 | -29 | -4 | -2 | 15 | 20* | 12 | 17
COc1cccc(C2C3=C(N=c4s/c(=C\c5cccc(O)c5)c(=O)n42)c2ccccc2CC3)c1OC (stereo unspecified) | -2 | 7 | -14 | 2 | -14 | 2 | / | /
CCN1/C(=C\C=C(C(C)=O)C(C)=O)Sc2ccccc21 | -94 | -53 | 78* | 81* | -82 | 35* | 50* | 9
CCOc1cccc2sc(Nc3nc4ccc(NC(C)=O)cc4s3)nc12 | -6 | -28 | 2 | 1 | -26 | 32* | 15 | 89*
CCCC1NC(=O)c2cc3ccccc3cc2-n2c1nc1cc(Cl)ccc1c2=O (stereo unspecified) | / | / | / | 0 | -13 | / | / | /
COc1ccc(NS(=O)(=O)c2cc([N+](=O)[O-])ccc2N/N=C\c2c(C)[nH]c3ccccc23)cc1 | -18 | 5 | -2 | 48 | -73 | 1 | / | /
COC(=O)c1ccc2c(c1)C(=O)/C(=C/c1ccc(O)cc1)O2 | -2 | -106 | 5 | 77* | -81 | 55* | 86* | 21
COc1ccc(C(CC(=O)N2CCCC2)c2ccc(F)cc2)cc1 (stereo unspecified) | -3 | -6 | -7 | -1 | 14 | 17* | 10 | 10
O=C(Nc1nc(-c2ccc(S(=O)(=O)N3CCOCC3)cc2)cs1)c1ccccc1 | -5 | -7 | -4 | 0 | -8 | 22* | 3 | 72*
CCOC1=C/C(=C/c2c(N)n3nc(S(=O)(=O)CC)sc3nc2=O)C=CC1=O | -11 | -114 | 3 | 27 | -49 | 22* | 112* | 6
O=C(NC1CCCCC1)C1CCN(C(=O)c2ccc(-c3ccccc3)cc2)CC1 | -7 | -3 | 2 | -1 | 1 | 18* | 6 | 12
Cc1c(NC(=S)NC(=O)c2sc3ccccc3c2Cl)cccc1C(=O)O | -17 | 5 | -2 | 0 | 23 | -3 | / | /
CN(Cc1cccnc1)C(=O)CCCc1c[nH]c2ccccc12 | -1 | 3 | 1 | -3 | 0 | 0 | / | /
CC1CCN(c2c(NCc3ccc(C(=O)N4c5ccccc5CC4C)cc3)c(=O)c2=O)CC1 (stereo unspecified) | -11 | -46 | 3 | -2 | 20 | 38* | 32* | 16
